Activity change, negative = inhibition data for 52 compounds are collected here from PubChem BioAssay AID652062 (Broad Institute, 2013).

Each structure is given as a SMILES string. The campaign covered roughly 1,400 compounds. About 1,100 (79%) were called active.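 The calls were made as follows: active = fitted half-maximal concentration of a falling signal no higher than twice the top valid dose in every test run; inconclusive = runs disagree, or flat partial inhibition, or poor fit; inactive = every run inactive: flat, wrong direction, or potency beyond limit.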 So high a share suggests a set chosen from earlier hits. The list is a sample of the results. Potency and affinity values are given separately.

A short description of this test: inhibitors of clade B AD8 Env fusion, dose response, cell-based, cherry-pick (AID 652062). The following applies: HeLa-AD8 Env / CEM-CCR5 cell fusion, luciferase; at 35 µM (top of the series) unless noted.
With `CC(NC(=O)c1ccccc1NC(=O)CN1CCc2ccccc2C1)c1ccccc1` (configuration not stated), the activity change, negative = inhibition was -3.06%.
Take `Cc1ccc(NC(=O)c2ccc(OCC3CCCO3)cc2)cc1Cl` (configuration not stated): the activity change, negative = inhibition was -7.89%.
Then `O=C1c2cccnc2C(Nc2ccc(S(=O)(=O)N3CCCCCC3)cc2)N1Cc1ccccc1` (configuration not stated), with -20.4%; and `O=C1c2cccnc2C(Nc2ccc(S(=O)(=O)N3CCCCC3)cc2)N1Cc1ccccc1` (configuration not stated), with 6.27%; and `CCCc1cc(C(=O)NCc2ccc(OC)cc2)no1`, with 14.3%.
The value for `Cc1noc(C)c1S(=O)(=O)N(C)C[C@H]1Oc2ccc(NC(=O)Nc3ccccc3)cc2CC(=O)N([C@H](C)CO)C[C@H]1C` was 14.5%.
For the compound `CCNC(=O)C[C@@H]1CC[C@@H]2[C@H](COC[C@@H](O)CN2C(=O)c2ccccn2)O1`, the activity change, negative = inhibition was found to be 66.2%.
Then `CC(C)NC(=O)N(C)C[C@@H]1Oc2ccc(NC(=O)C3CC3)cc2CC(=O)N([C@H](C)CO)C[C@H]1C`, with -3.87%; and `CC(C)NC(=O)N(C)C[C@@H]1Oc2ccc(NC(=O)C3CC3)cc2CC(=O)N([C@@H](C)CO)C[C@@H]1C`, with -3.66%; and `Nc1ncn([C@H]2C[C@H](O)[C@@H](CO)O2)c(=O)n1`, with 8.34%.
Turning to `C[C@@H]1CN([C@@H](C)CO)S(=O)(=O)c2ccc(-c3ccccc3)cc2O[C@H]1CN(C)S(C)(=O)=O`, the activity change, negative = inhibition is 54.4%.
The value for `Nc1nc2c(ncn2[C@@H]2O[C@H](C(=O)NCC(c3ccccc3)c3ccccc3)[C@@H](O)[C@H]2O)c(=O)[nH]1` was 19.5%; that for `C[C@@H]1CN([C@H](C)CO)C(=O)c2cccc(NS(=O)(=O)c3cn(C)cn3)c2O[C@H]1CN(C)C(=O)Nc1ccc(F)cc1` was 0.184%; that for `CCN(CCn1cccn1)C(=O)CC1C(=O)NCCN1CCc1ccccc1` (configuration not stated) was 27.6%.
Take `O=C(CC1C(=O)NCCN1Cc1cccc(F)c1)NC1CCCCC1` (configuration not stated): the activity change, negative = inhibition worked out at 73.6%.
Then `CCCCNC(=O)C[C@H]1C[C@@]2(C(=O)OC)C(=C[C@H](C(C)(C)C)O[C@@H]2C)N(Cc2ccc3c(c2)OCO3)C1=O`, with 26.7%; and `Cc1ccc2c(c1)c1c3n2CCN(CC(N)=O)C3CCC1` (configuration not stated), with 38.7%.
The value for `Cc1ccc(-n2ncc3c(N4CCN(c5ccccc5)CC4)ncnc32)c(C)c1` was -35.1%.
Then `Cc1ccc(Cn2ncc3c(N4CCN(c5ccc(C)cc5)CC4)ncnc32)cc1`, with -19.9%; and `COc1ccc(NS(=O)(=O)c2cccc(C(=O)NNC(=O)CNC(=O)c3ccc(C)cc3)c2)cc1`, with 3.44%; and `CCOC(=O)[C@]12CCC=C1N(Cc1ccc3c(c1)OCO3)C(=O)[C@H](CC(=O)NCC13CC4CC(CC(C4)C1)C3)C2`, with 17.3% [at 16 µM].
For the compound `COC(=O)[C@]12CCCCC=C1N(Cc1ccco1)C(=O)[C@H](CC(=O)NCCc1ccccc1OC)C2`, the activity change, negative = inhibition is 99.6%.
Then `C[C@@H]1CN([C@H](C)CO)C(=O)c2cc(NC(=O)Nc3ccccc3)ccc2O[C@@H]1CN(C)S(=O)(=O)c1ccccc1`, with 138%; and `CCOC(=O)[C@@H]1[C@H]2COc3cc(OC)ccc3[C@H]2N2C(=O)N(c3cccc(F)c3)C(=O)[C@@]12C`, with 236%; and `C[C@H]1CN([C@@H](C)CO)C(=O)c2cccc(NC(=O)Nc3ccc(C(F)(F)F)cc3)c2O[C@H]1CN(C)S(=O)(=O)c1ccccc1`, with -14.4%.
Then `CCN(CC)S(=O)(=O)c1ccc(NC(=O)Nc2cccc(C(F)(F)F)c2)cc1`, with -121%; and `CCc1nnc(NC(=O)[C@@H](NC(=O)c2cccc(S(=O)(=O)N(CC)CC)c2)C(C)C)s1`, with 52.6%.
As to `O=C(NCc1ccco1)c1ccc(Cn2c(=O)c3ccccc3n(Cc3cccc(F)c3)c2=O)cc1`, the activity change, negative = inhibition was determined as 15.9%.
Regarding `CCCCCn1c(C(C)NC(=O)CCC)nc2ccccc21` (configuration not stated), the activity change, negative = inhibition is -19.3%.
The value for `COc1cc2c(c(OC)c1OC)[C@@]1(c3ccccc3)CCCC[C@H]1[C@@H]2NC(=O)C(F)(F)F` was -28.2%; that for `Cc1ccc(NS(=O)(=O)c2cc(C(=O)N(C)C3CCN(C)CC3)ccc2Cl)cc1Cl` was 81.1%; that for `CCN(c1nc(N)c(C(=O)N=C(N)N)nc1Cl)C(C)C` was -8.55%.
The value for `Cc1[nH]c2ccccc2c1/C=N\NC(=O)c1ccccc1Cl` was 8.5%.
Then `CN1CCc2ccccc2Cc2[nH]c3ccccc3c2CC1`, with -17.8%; and `CC(C)OCCCn1c(=S)[nH]c2ccc(N3CCOCC3)cc2c1=O`, with -27.3%.
Regarding `O=C(NCc1ccccc1)[C@@H]1CCCN1C(=O)[C@@H]1CCCN1C(=O)c1cccc2ccccc12`, the activity change, negative = inhibition was -3.32%.
Turning to `Cc1cc(C(=O)N2CCC(C(=O)O)CC2)c(C(F)(F)F)o1`, the activity change, negative = inhibition is -10.2%.
Then `C[C@@H]1CN([C@@H](C)CO)C(=O)c2cc(NC(=O)c3ccccc3)ccc2O[C@@H](C)CCCCO[C@H]1CN(C)Cc1ccc(C(=O)O)cc1`, with 52.2%.
The value for `COc1ccc(CN(C)C[C@@H]2Oc3ccc(NC(=O)Nc4ccc(OC)cc4)cc3C(=O)N([C@H](C)CO)C[C@@H]2C)cc1` was 64%; that for `C[C@@H]1CN([C@@H](C)CO)C(=O)c2cc(NC(=O)c3ccncc3)ccc2O[C@@H]1CN(C)Cc1ccncc1` was 34.4%.
The value for `C[C@@H]1CN([C@@H](C)CO)C(=O)c2cc(NC(=O)c3ccncc3)ccc2O[C@H]1CN(C)Cc1ccncc1` was 56.3%; that for `O=c1[nH]c(=O)n([C@H]2C[C@H](O)[C@@H](CO)O2)cc1F` was -10.2%; that for `Cc1cc(C)nc(/N=C(\N)Nc2ccc(CC(=O)OC(C)C)cc2)n1` was 39.8%.
Consider `C[C@@]12C(=O)N(Cc3ccc(F)cc3)CC(=O)N1[C@H]1c3cc(Cl)ccc3OC[C@@H]1[C@@H]2c1ccccc1`, for which the activity change, negative = inhibition worked out at 19.5%.
In the case of `CN(C[C@H](Cc1ccccc1)N(C[C@H](c1ccccc1)N(CCc1ccccc1)N=O)N=O)N=O`, the activity change, negative = inhibition is -5.55%.
The value for `C[C@@H]1CN([C@@H](C)CO)C(=O)c2cc(NS(=O)(=O)c3ccccc3)ccc2O[C@H]1CN(C)Cc1ccc(Oc2ccccc2)cc1` was 132%; that for `Cc1ccc(S(=O)(=O)Nc2ccc3c(c2)CC(=O)N([C@@H](C)CO)C[C@H](C)[C@@H](CN(C)Cc2ccc(-c4ccccc4)cc2)O3)cc1` was 215% [at 18 µM].
Regarding `Cc1ccc(S(=O)(=O)Nc2ccc3c(c2)C(=O)N([C@H](C)CO)C[C@@H](C)[C@H](CN(C)S(=O)(=O)c2ccc(F)cc2)O3)cc1`, the activity change, negative = inhibition is -22.9% [at 16 µM].
The value for `O=C(C1CCCCC1)N1CCCC(c2nc3c(nnn3Cc3ccccc3)c(=O)[nH]2)C1` (configuration not stated) was -8.09% [at 16 µM]; that for `C[C@H](CO)N1C[C@H](C)[C@@H](CN(C)S(=O)(=O)c2ccc(F)cc2)Oc2ccc(NS(=O)(=O)c3cn(C)cn3)cc2CC1=O` was 35.3%; that for `Cc1ccc(S(=O)(=O)N(C)C[C@@H]2Oc3ccc(NS(=O)(=O)c4c(C)noc4C)cc3CC(=O)N([C@H](C)CO)C[C@@H]2C)cc1` was -10.8%.
The value for `C[C@H](CO)N1C[C@H](C)[C@H](CN(C)S(=O)(=O)c2ccccc2)Oc2ccc(NS(=O)(=O)c3ccc(F)cc3)cc2CC1=O` was 10.2%.
